Assay [1] in a line: small molecules captured by biotinylated probe aFSTL3 – biochemical, small-molecule microarray, fluorescence 635/667, stem cell growth factor project, primary screen (AID 1064).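 Note: measures binding of the biotinylated anti-FSTL3 antibody to printed compounds.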 The following applies: higher = more signal.
The nature of assay [2]: binders from COS7 lysate, DM2A8 probe, primary screen, torsin A project, cell lysate, small-molecule microarray, fluorescence 635/667 (AID 1065). Conditions: higher = more signal, COS7 lysate expressing mutant human TOR1A.
Assay [3] is described as follows: small molecules captured by biotinylated probe aFGF2 – biochemical, small-molecule microarray, fluorescence 635/667, stem cell growth factor project, primary screen (AID 1067).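 Note: measures binding of biotinylated aFGF2 protein to printed compounds on slides; z-score merges feature fluorescence and signal-to-noise across triplicate slides.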 Conditions: higher = more signal.
Assay [4] is described as follows: small molecules captured by biotinylated probe aFGF10 – biochemical, small-molecule microarray, fluorescence 635/667, stem cell growth factor project, primary screen (AID 1071).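 Note: score merges 667 nm spot intensity and signal to noise from triplicate slides.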 The following applies: higher = more signal.
For assay [5], the target named is Neurogenic locus notch homolog protein 2 (Homo sapiens) (UniProt Q04721). Kind of assay: small molecules binding Notch2 protein – biochemical, small-molecule microarray, 635 nm fluorescence, stem cell growth factors, primary screen (AID 1073). The following applies: higher = more signal.
The target of assay [6] is Pro-neuregulin-1, membrane-bound isoform (Homo sapiens) (UniProt Q02297). The assay is described as follows: small molecules binding neuregulin-1 protein – biochemical, small-molecule microarray, fluorescence 635/667, psychiatric disease protein project, primary screen (AID 1075).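 Note: score combines 667 nm spot fluorescence with signal to noise.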 Conditions: NRG1 binding, 635 nm fluorescence, higher = more signal.
Assay [7] relates to Neuregulin-1 EGF-like domain. The assay is described as follows: small molecules binding NRG1 EGF domain – biochemical, small-molecule microarray, 635 nm fluorescence, primary screen (AID 1081).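 Note: binding of the protein to compounds printed on small-molecule microarray slides.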 Conditions: higher = more signal.
A short description of assay [8]: FRG1 expression reporter modulators in myotubes – cell-based, C2C12 myotubes, firefly/Renilla luciferase, luminescence, FRG1 inhibition for FSHD, primary screen (AID 1084). The following applies: FRG1 promoter luciferase, higher = more signal, called active from +8 up or from −8 down.
Assay [9] in a line: small molecules captured by biotinylated probe aFST – biochemical, small-molecule microarray, fluorescence 635/667, stem cell growth factor project, primary screen (AID 1086).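 Note: score merges 667 nm fluorescence with signal-to-noise of each printed compound spot.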 The following applies: higher = more signal.
Assay [10] in a line: binders of probe aHhip on microarray, primary screen, stem cell growth factor project, biochemical, small-molecule microarray, fluorescence 635/667 (AID 1087).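 Note: score merges spot fluorescence at 667nm with spot signal to noise ratio.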 The following applies: higher = more signal.
For assay [11], the system named is PRMT1 (protein arginine N-methyltransferase 1). The assay is described as follows: small molecules binding arginine methyltransferase PRMT1 – biochemical, small-molecule microarray, 635 nm fluorescence, primary screen (AID 1088).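 Note: binding of Prmt1 protein to compounds spotted on small-molecule microarray slides.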 The following applies: higher = more signal.
A short description of assay [12]: growth effects on S. cerevisiae YJM789 – YJM789 clinical isolate, OD600, 24 h, basal, primary screen (AID 1089).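 Note: growth of clinical yeast isolate S. cerevisiae YJM 789 seeded 1000 cells per well; test concentration not given here.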 Conditions: higher = more signal, called active from +8 up or from −8 down.
Assay [13] is described as follows: S. pombe growth modifiers, basal conditions – strain 972, OD600, 24 h, no modulator, primary screen (AID 1090).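 Note: basal condition with compound alone and no growth modifier present; test concentration not given here.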 The following applies: S. pombe 972 growth, higher = more signal, called active from +8 up or from −8 down.
The nature of assay [14]: budding yeast growth modifiers under rapamycin – strain BY4716, OD600, 96 h, primary screen (AID 1091). Note: test concentration not given here. Conditions: S. cerevisiae BY4716 + rapamycin, higher = more signal, called active from +8 up or from −8 down.
Assay [15] addresses Torsin-1A-interacting protein 2 (Homo sapiens) (UniProt Q8NFQ8). The assay is described as follows: small molecules binding lysate-expressed LULL1 – cell lysate, human LULL1 lysate, 635/667 nm fluorescence, primary screen (AID 1092).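 Note: probe is lysate of COS7 cells overexpressing human LULL1; score merges per-feature 667 nm fluorescence with signal-to-noise.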 Conditions: small-molecule microarray, hLULL1 lysate binding, 635 nm fluorescence; higher = more signal.
The nature of assay [16]: optical density change of DRC41 E. coli – strain DRC41, OD650, 24 h, E. coli filamentation project, primary screen (AID 1093).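 Note: MC1000 strain lacking acrAB efflux and sulA so SOS filamentation is blocked; test concentration not given here.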 The following applies: E. coli DRC41 growth, higher = more signal, called active from +8 up or from −8 down.
Assay [17] is described as follows: probe aLefty2 binding to arrayed compounds – biochemical, biotinylated probe, 635/667 nm fluorescence, primary screen (AID 1094).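 Note: score merges spot fluorescence near 667 nm with spot signal-to-noise ratio.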 The following applies: small-molecule microarray, higher = more signal.
Assay [18] relates to Noggin (protein binding on small-molecule microarray). The assay is described as follows: small molecules binding Noggin protein – biochemical, 635/667 nm fluorescence, primary screen (AID 1095).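 Note: score merges 667 nm feature fluorescence with signal to noise over triplicate slides.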 Conditions: 635 nm fluorescence, higher = more signal.
The target in assay [19] is Neurogenic locus notch homolog protein 3 (Homo sapiens) (UniProt Q9UM47). Kind of assay: small molecules binding NOTCH3 protein – biochemical, 635/667 nm fluorescence, primary screen (AID 1096). The following applies: small-molecule microarray, 635 nm fluorescence, higher = more signal.
A short description of assay [20]: probe aEGFR binding to arrayed compounds – biochemical, biotinylated probe, 635/667 nm fluorescence, primary screen (AID 1097).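 Note: probe is a biotinylated anti-EGFR antibody binding compounds printed on slides; score combines fluorescence near 667 nm and signal to noise of each spot.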 The following applies: small-molecule microarray, higher = more signal.

Among the data in PubChem BioAssay are composite z-score and z-score values, retold here.

Each structure is given as a SMILES string. Activity calls are given as the source filed them.

Chain of Torsin-1A-interacting protein 2 (Homo sapiens) (Q8NFQ8 whole entry, looked up): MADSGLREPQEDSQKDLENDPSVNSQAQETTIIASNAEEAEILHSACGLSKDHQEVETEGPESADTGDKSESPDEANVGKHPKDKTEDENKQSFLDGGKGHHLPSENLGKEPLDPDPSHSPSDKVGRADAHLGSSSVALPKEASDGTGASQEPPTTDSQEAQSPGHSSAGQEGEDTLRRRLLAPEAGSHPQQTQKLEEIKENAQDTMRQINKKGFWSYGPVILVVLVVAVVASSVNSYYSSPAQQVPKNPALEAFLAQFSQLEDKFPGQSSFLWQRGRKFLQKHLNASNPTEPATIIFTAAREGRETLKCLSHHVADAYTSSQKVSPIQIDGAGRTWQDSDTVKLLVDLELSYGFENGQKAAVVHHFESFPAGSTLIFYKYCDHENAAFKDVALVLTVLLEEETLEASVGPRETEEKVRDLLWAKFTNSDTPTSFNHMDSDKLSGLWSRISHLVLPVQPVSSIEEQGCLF
Chain of Neurogenic locus notch homolog protein 2 (Homo sapiens) (Q04721 whole entry, looked up, canonical isoform): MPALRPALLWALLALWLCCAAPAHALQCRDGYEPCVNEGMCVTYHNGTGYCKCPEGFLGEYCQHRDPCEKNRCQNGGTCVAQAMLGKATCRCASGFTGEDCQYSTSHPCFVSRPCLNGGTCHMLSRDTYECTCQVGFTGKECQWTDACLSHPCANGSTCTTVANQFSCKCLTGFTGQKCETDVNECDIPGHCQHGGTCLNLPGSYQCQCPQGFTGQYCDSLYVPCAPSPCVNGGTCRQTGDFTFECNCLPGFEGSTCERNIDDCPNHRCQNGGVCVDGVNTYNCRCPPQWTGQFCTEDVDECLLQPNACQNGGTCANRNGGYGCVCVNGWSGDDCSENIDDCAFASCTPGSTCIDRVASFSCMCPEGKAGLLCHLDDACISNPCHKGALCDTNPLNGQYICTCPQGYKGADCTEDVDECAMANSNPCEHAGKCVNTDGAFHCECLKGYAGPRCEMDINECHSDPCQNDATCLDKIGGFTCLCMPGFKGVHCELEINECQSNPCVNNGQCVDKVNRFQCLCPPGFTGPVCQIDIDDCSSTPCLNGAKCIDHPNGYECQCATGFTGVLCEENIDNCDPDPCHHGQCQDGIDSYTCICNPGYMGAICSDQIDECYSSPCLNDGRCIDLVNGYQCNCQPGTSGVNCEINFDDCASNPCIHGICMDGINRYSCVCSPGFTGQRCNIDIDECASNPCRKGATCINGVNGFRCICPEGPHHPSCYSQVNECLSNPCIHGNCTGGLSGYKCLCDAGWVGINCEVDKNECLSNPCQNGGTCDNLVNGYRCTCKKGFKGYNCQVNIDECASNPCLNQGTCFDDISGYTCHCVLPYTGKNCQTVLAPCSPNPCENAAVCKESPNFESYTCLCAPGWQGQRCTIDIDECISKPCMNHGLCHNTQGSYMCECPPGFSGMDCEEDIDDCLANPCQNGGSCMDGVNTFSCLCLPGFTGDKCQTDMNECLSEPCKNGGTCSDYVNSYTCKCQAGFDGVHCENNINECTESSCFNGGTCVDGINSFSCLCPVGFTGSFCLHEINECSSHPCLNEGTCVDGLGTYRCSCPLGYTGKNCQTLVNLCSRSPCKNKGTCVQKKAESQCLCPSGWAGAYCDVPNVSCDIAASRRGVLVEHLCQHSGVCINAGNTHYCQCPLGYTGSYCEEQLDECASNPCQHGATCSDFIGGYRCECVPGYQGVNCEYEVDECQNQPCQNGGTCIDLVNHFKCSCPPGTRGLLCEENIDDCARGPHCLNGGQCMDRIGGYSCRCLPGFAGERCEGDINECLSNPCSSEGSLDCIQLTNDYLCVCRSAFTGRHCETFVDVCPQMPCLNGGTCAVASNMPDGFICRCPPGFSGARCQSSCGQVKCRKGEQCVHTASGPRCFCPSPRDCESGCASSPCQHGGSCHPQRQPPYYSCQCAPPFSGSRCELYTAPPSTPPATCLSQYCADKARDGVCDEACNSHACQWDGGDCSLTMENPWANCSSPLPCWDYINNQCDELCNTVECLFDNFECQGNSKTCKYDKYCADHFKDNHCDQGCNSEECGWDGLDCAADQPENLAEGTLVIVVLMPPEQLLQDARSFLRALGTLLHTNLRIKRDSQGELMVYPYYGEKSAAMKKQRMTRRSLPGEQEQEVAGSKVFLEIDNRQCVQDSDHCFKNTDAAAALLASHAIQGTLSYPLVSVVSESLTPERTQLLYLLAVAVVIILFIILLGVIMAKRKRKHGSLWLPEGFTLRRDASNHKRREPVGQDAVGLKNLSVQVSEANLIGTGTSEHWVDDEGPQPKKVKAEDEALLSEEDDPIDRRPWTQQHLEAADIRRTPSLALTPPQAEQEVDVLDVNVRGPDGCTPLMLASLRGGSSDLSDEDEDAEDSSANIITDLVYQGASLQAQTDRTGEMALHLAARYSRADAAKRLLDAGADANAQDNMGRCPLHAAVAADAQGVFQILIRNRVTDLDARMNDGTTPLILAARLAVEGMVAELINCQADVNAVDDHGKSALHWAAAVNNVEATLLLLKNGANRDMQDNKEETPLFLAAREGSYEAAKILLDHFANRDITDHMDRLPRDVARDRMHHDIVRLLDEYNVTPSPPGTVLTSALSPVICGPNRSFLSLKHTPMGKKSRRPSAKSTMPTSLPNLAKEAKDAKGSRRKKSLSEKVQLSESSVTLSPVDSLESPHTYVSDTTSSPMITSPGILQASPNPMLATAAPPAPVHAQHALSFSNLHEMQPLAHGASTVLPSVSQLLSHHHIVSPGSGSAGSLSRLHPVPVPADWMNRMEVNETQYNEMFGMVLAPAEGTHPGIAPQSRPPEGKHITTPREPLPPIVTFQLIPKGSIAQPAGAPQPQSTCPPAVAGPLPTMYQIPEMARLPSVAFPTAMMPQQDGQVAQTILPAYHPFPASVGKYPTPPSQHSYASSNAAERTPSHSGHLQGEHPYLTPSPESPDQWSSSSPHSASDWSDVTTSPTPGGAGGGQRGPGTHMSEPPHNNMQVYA
Chain of Pro-neuregulin-1, membrane-bound isoform (Homo sapiens) (Q02297 whole entry, looked up, the tested form may be a part, canonical isoform): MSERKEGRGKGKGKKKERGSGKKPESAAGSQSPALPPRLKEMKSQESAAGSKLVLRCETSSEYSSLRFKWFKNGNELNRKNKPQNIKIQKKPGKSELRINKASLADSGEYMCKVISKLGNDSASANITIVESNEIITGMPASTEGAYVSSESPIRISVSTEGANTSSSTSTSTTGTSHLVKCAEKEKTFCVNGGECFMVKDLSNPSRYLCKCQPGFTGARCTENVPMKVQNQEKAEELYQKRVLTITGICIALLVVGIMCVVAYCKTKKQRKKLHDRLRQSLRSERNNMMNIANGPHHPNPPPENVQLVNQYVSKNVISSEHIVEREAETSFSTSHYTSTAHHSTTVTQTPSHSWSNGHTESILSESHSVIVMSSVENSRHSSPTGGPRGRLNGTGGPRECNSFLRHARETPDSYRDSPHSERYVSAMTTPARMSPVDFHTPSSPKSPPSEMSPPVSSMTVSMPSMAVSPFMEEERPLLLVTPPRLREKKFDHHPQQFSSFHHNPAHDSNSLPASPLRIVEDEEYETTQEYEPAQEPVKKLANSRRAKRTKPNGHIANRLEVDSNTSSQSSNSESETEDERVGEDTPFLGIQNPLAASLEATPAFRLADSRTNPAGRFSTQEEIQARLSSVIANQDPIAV

On to `O=C1O[C@H](c2ccccc2)[C@H](c2ccccc2)N2[C@H]1[C@@H](C(=O)NC[C@H](O)c1ccccc1)[C@]1(C(=O)Nc3ccc(C#CC4(O)CCCCCC4)cc31)[C@H]2c1ccccc1OCCO`, for which the composite z-score was -0.267 in assay [1]; 0.444 in [2]; -0.136 in assay [3]; 0.566 in assay [4]; 0.967 in assay [5]; 0.911 in [6]. In addition, the composite z-score was 1.12 in [7]; 0.0026 in assay [9]; -0.0645 in assay [10]; 1.54 in assay [11]; 2.84 in [15]; -0.119 in [17]. The composite z-score in assay [18] was 1.08; in assay [19], 0.644; in [20] it was -0.182. Further, the z-score in assay [8] was -0.369 (inactive); in [12], 2.05 (inactive); in assay [13] it was 1.27 (inactive); in [14], 5.14 (inactive); in assay [16], 0.0483 (inactive).

Turning to `O=C(NCC(O)CO)[C@@]1(Cc2ccccc2)COC(c2ccc(OCCCO)cc2)=N1` (stereo not given in full), the composite z-score in [1] is 0.213; in assay [2] it was -0.0995; in [3] it was -0.083; in assay [4], 0.138; in assay [5], -0.0908; in [6] it was 0.736. In addition, the composite z-score in [7] was 0.698; in assay [9], 0.112; in assay [10] it was -0.12; in assay [11] it was -0.546; in [15] it was 1.1; in assay [17], -0.0809. Further, the composite z-score is -0.891 in assay [18], -1.18 in assay [19] and 0.132 in [20]. Besides, the z-score in assay [8] was 0.518 (inactive); in assay [12], 0.0965 (inactive); in assay [13], -0.92 (inactive); in [14], -0.639 (inactive); in assay [16] it was 0.869 (inactive).

Consider `COc1ccc([Si](C)(C)[C@@H]2[C@@H](CCn3cc([C@H](O)c4ccccc4)nn3)O[C@]3(C(=O)N(C)c4ccccc43)[C@H]2C)cc1`, for which the composite z-score in assay [1] is -0.266; in assay [2], 0.356; in assay [3], -0.0468; in [4], 0.181; in assay [5], 0.0572; in assay [6], 0.0939. For the same compound, the composite z-score in assay [7] was 0.448; in assay [9], -0.108; in assay [10], -0.391; in assay [11] it was 0.384; in assay [15] it was 1.96; in assay [17] it was -0.166. Besides, the composite z-score was -0.133 in assay [18], -0.0523 in assay [19] and -0.0828 in assay [20]. Further, the z-score is -1.31 (inactive) in assay [8]; -0.842 (inactive) in [12]; 0.324 (inactive) in assay [13]; -0.112 (inactive) in assay [14]; -0.036 (inactive) in [16].

With `CCCCN1CC=CC23O[C@@H]4C=CCCOC(=O)C4[C@H]2C(=O)N(CCCO)[C@@H]3C1=O` (stereo not given in full), the composite z-score in assay [1] was -0.0115; in [2], -0.265; in assay [3] it was -0.147; in [4], -0.609; in assay [5], -1.08; in [6], -0.931. The composite z-score is -0.053 in assay [7]; -0.277 in [9]; -0.191 in assay [10]; -0.253 in assay [11]; -0.748 in [15]; -0.172 in assay [17]. Besides, the composite z-score in [18] is 0.217; in assay [19], -1.68; in assay [20] it was -0.244. Besides, the z-score was 0.211 (inactive) in assay [8]; -0.174 (inactive) in assay [12]; -0.788 (inactive) in [13]; -0.497 (inactive) in assay [14]; 1.02 (inactive) in assay [16].

For `C=CC[C@@]1(C(=O)NCCN2CCOCC2)N=C(c2ccc(OCCCO)cc2)O[C@@H]1c1ccccc1CN=[N+]=[N-]`, the composite z-score in assay [1] was 1; in assay [2], 0.812; in assay [3], -0.0524; in assay [4] it was 0.455; in [5], 0.674; in assay [6], 1.26. Besides, the composite z-score in assay [7] came out at 1.29; in assay [9] it was 1.65; in assay [10], 0.0989; in assay [11], 1.56; in assay [15], 3.02; in [17], 0.149. The composite z-score in assay [18] was -0.0392; in [19], 0.19; in assay [20] it was -0.0735. Further, the z-score in assay [8] is -0.484 (inactive); in assay [12], -1.46 (inactive); in assay [13], -1.18 (inactive); in assay [14] it was -0.548 (inactive); in assay [16], 0.0499 (inactive).
